Consider 111 compounds from PubChem BioAssay AID1209 (Sanford-Burnham Center for Chemical Genomics, 2008).

Hit rate of the full screen: of about 190,000 compounds, about 810 (0.43%) were called active. This is one part of a sample in which actives are shown more often than they occur. Values without a mark were called inactive. Rule as the data show it: active = inhibition above about 50%; inactive = the rest.

This assay deals with Mannose-6-phosphate isomerase (Homo sapiens) (UniProt P34949). The experiment in a line: MPI enzyme activity inhibition – biochemical, fluorescence intensity, coupled assay, primary screen (AID 1209).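 Also: plate controls were DMSO vehicle for no effect and wells lacking substrate for full effect.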 The following applies: purified PMI enzyme, at 20 µM, active compounds read high.
Chain of Mannose-6-phosphate isomerase (Homo sapiens) (P34949 whole entry, looked up): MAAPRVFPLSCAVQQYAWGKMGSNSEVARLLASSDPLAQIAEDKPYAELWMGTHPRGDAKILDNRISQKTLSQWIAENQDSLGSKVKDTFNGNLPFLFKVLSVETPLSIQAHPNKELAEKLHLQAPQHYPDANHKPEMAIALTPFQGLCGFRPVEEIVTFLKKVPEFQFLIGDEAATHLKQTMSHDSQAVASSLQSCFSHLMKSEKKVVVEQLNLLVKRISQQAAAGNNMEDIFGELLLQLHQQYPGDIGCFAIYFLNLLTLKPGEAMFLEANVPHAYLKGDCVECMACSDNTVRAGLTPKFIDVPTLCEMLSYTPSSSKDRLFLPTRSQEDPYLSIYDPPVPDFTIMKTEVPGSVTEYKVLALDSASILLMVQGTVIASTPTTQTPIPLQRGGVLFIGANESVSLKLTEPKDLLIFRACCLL
As a reminder, the inhibition is the change of the read-out against control, counted positive when it falls. On to `O=C1/C(=C/Nc2ccc3c(c2)OCO3)CCc2ccccc21`, for which the inhibition is 96.4% (active).
For the compound `CCOC(=O)c1sc(NC(=O)CSc2n[nH]c(-c3ccncc3)n2)c(C#N)c1C`, the inhibition was -4.9%.
Next, `CC(=O)N1C(=O)/C(=C2\SC(=S)N(c3c(C)n(C)n(-c4ccccc4)c3=O)C2=O)c2ccccc21`: 64.9% (active); `Nc1ccccc1N=c1ssnc1Cl`: 61.4% (active); `Cc1ccc(S(=O)(=O)N2CCCCC2)cc1NC(=O)Nc1ccc(Cl)cc1Cl`: 13.8%.
Regarding `COc1ccc(CN(CC2CCC(C(=O)O)CC2)C(=S)Nc2ccccc2OC)cc1` (stereo unspecified), the inhibition was -7.5%.
Next, `COC(=O)C(C(=O)OC)=C(/C=C/C=C/N(C)C)N(C)C`: 2.5%; `CCS(=O)(=O)c1ccc2oc(Nc3ccc(OC)cc3)nc2c1`: -4.5%; `CCOC(=O)c1c(N)sc(C(N)=O)c1C`: -5.6%.
Next, `O=C(CCCn1cnc([N+](=O)[O-])n1)Nc1ccc(Cl)cc1Cl`: 8.7%.
Next, `CCOC(=O)/C(C)=C1\NC(C)(C)Cc2ccccc21`: 94.7% (active).
Take `Cc1nc(C)c(C(=O)NNC(=O)c2ccc(Br)cc2)s1`: the inhibition is 6.9%.
The value for `CCc1ccccc1NC1c2ccccc2C(=O)N1c1cc(C)ccn1` (stereo unspecified) was -2.8%.
As to `Cc1cc(C(=O)Nc2cccc3ccccc23)n(-c2ccccc2)n1`, the inhibition was -11.6%.
The value for `COc1ccc2c(c1)-c1nc(NC(=O)c3cccs3)sc1CC2` was 26.3%; that for `CC1=CC(=Nc2c(C)n(C)n(-c3ccccc3)c2=O)C=C(C)C1=O` was 83.8% (active); that for `Oc1ccc2ccccc2c1/C=N/c1nccs1` was 39.6%.
Turning to `COc1ccc(/C=N/NC(=S)SC)cc1OC`, the inhibition was 12.8%.
The value for `CCn1c2ccccc2c2nc3ccccc3nc21` was 4.5%.
For the compound `Cc1nn(-c2ccccc2)c(Cl)c1C(=O)Nc1ccc(N2CCOCC2)cc1`, the inhibition was -17.1%.
As for `O=S(=O)(NCCN1CCOCC1)c1cccs1`, the inhibition was 68.9% (active).
Next, `COc1ccc(N=C2SC(C(=O)N3CCN(c4ccccc4)CC3)CC(=O)N2C)cc1` (stereo unspecified): 5%; `COc1cc(C2NC(=O)NC(C)=C2C(=O)OC(C)C)ccc1OC(=O)c1ccco1` (stereo unspecified): 1%.
Regarding `COCCNC(=S)Nc1ccc([N+](=O)[O-])cc1C`, the inhibition was 2%.
For the compound `C/C(=N\NC(=O)Cc1ccccc1)c1cccs1`, the inhibition is 9.1%.
Consider `Cc1onc(-c2ccccc2)c1C(=O)Nc1nnc(COc2ccc(Cl)cc2)s1`, for which the inhibition is 76.2% (active).
In the case of `Nc1cc(-c2ccncc2)c[nH]c1=O`, the inhibition is 50.4% (active).
Next, `Cc1ccc(N(C(C)C(=O)Nc2c(C)n(C)n(-c3ccccc3)c2=O)S(C)(=O)=O)cc1C` (stereo unspecified): -4.4%; `O=C(NCc1ccco1)c1cnn2c1NC(c1ccccc1)CC2C(F)(F)F` (stereo unspecified): -6.3%; `COC(=O)c1nc2ccc(N3CCOCC3)cc2c(C)c1C(=O)OC`: 23.5%.
Regarding `O=C(CCS(=O)(=O)c1ccccc1)N1CCOCC1`, the inhibition is -8.2%.
The value for `S=c1[nH]ncn1/N=C/c1ccccn1` was 5.3%; that for `Cn1cnnc1SCC(=O)Nc1ccccc1F` was -2%; that for `O=C1Nc2ccccc2C12OCCO2` was -6.7%.
The value for `O=C(COC(=O)c1cccnc1Cl)Nc1ccccc1OC(F)F` was -0.4%; that for `O=C(CCNc1ccc(Cc2ccncc2)cc1)c1ccc([N+](=O)[O-])cc1` was 64.4% (active); that for `CCOC(=O)C(NC(=O)CC)(Nc1ccc(S(=O)(=O)Nc2ncccn2)cc1)C(F)(F)F` (stereo unspecified) was 0.5%.
The value for `Cc1ccc(N2CCN(CC(O)COc3ccc([N+](=O)[O-])cc3)CC2)cc1` (stereo unspecified) was -2%.
Turning to `Cc1cc(C)c2[nH]c(=O)c(CN(CC3CCCO3)C(=S)Nc3ccccc3)cc2c1` (stereo unspecified), the inhibition is 28.3%.
`Cc1csc(NC(=O)c2cc(C)oc2C)n1`: the inhibition is -8.4%.
For the compound `CCN(CC)CCNC(=S)Nc1ccc(F)cc1`, the inhibition is -2.1%.
Next, `O=C1N2CCCc3cccc(c32)C12Nc1ccccc1S2` (stereo unspecified): 22.1%.
The value for `COCCCn1c(=NC(=O)c2ccc3c(c2)OCO3)c(C#N)cc2c(=O)n3cccc(C)c3nc21` was 1.8%; that for `Oc1ccccc1/C=N/N1CCCCC1` was 10.8%.
Turning to `O=C(N/N=C/c1coc2ccccc2c1=O)c1ccccc1Br`, the inhibition is -7.2%.
For `Cc1ccc(N(C(=O)c2cc3ccccc3oc2=O)C2C=CS(=O)(=O)C2)cc1` (stereo unspecified), the inhibition is 13.3%.
Consider `COc1ccc(NC(=S)Nc2ccc3snnc3c2)cc1`, for which the inhibition was 25%.
The value for `NC1=NC(=O)/C(=C\c2ccc(O)c([N+](=O)[O-])c2)S1` was -3.7%; that for `COc1ccc(-c2csc(Nc3ccc(C)cn3)n2)cc1` was -1.5%; that for `COC(=O)c1ccc(Sc2ccc(C)cc2)c(N)c1` was 55% (active).
Regarding `C=CCNc1ccc(F)c(F)c1N1CCCCCC1=O`, the inhibition was 4.8%.
The value for `CC1CCCN(CCOc2ccc(Br)cc2)C1` (stereo unspecified) was -8.8%; that for `CSc1ccc(/C=N/n2c(Cc3ccc(Br)cc3)n[nH]c2=S)cc1` was 14.5%; that for `Cc1cc2nc3c(=O)n(C4CCCCC4)c(=O)[nH]c3nc2cc1N` was 51.7% (active).
For the compound `O=C(CC1C(=O)NC2CCCCC2N1C(=O)c1ccc(F)cc1)Nc1ccccc1` (stereo unspecified), the inhibition was 0.9%.
Next, `O=C(NCc1ccccc1)NCC12CC3CC(CC(C3)C1)C2`: 1.8%; `CC1(c2ccccc2)NC(=O)N(CC(=O)Nc2cc(S(=O)(=O)N3CCOCC3)ccc2Cl)C1=O` (stereo unspecified): 1.7%.
The value for `COc1ccccc1N1CCN(C(=O)C2CCN(S(=O)(=O)N3CCOCC3)CC2)CC1` was -6.6%; that for `CCN1c2ccccc2N(C)C1(C)c1ccccc1` (stereo unspecified) was 61.2% (active); that for `C/C=C/C(=O)N1c2ccccc2C(C)=CC1(C)C` was -2.5%.
Next, `O=C(COC(=O)c1cccc(Cl)c1)Nc1cc(Cl)ccc1Oc1ccccc1`: 18.8%; `O=C(CCNc1ccc(Br)cc1)c1cccc([N+](=O)[O-])c1`: 36%; `COC(=O)c1ccc(C(=O)OC)c(NC(=O)CN2CCCCC2)c1`: 4.7%.
As for `Oc1cccc(/C=N/N(Cc2ccccc2)c2ccccc2)c1`, the inhibition is 10%.
Regarding `Nn1cnnc1N/N=C/c1ccc(Cl)c([N+](=O)[O-])c1`, the inhibition was 13.3%.
Next, `Cc1c(N=C2C=C(Br)C(=O)C(Br)=C2)c(=O)n(-c2ccccc2)n1C`: 64.3% (active); `Cc1ccc(-c2ccc(/C=N/N=C3/NC(=O)C(CC(=O)O)S3)o2)c([N+](=O)[O-])c1` (stereo unspecified): 30.5%.
For `CCC(OC(=O)c1cccs1)C(=O)NC1CCCCC1` (stereo unspecified), the inhibition is 3.4%.
Next, `CC1=C(C(=O)Nc2ccccn2)C(c2ccccc2Cl)NC(=S)N1` (stereo unspecified): -6.6%; `CCOC(=O)c1c(NC(=O)Cn2cnc([N+](=O)[O-])n2)sc2c1CCCC2`: 18.4%; `CCOC(=O)c1sc(NS(=O)(=O)c2ccc(C)cc2)nc1C`: 5.9%.
For `O=[N+]([O-])c1ccc(Sc2n[nH]c(-c3ccncc3)n2)nc1`, the inhibition is 60.8% (active).
For `COC(=O)CCSc1cc(NCCOC(C)=O)c([N+](=O)[O-])c2nonc12`, the inhibition is 4.9%.
For the compound `COc1ccc(N(C(=O)CCl)C(C(=O)NCCc2ccccc2)c2cccs2)cc1Cl` (stereo unspecified), the inhibition was -8.6%.
For the compound `Cc1ccc(/C=C(/C#N)C(=O)NC(=O)Oc2ccccc2)cc1`, the inhibition was 4.9%.
Turning to `O=c1c2ccccc2nc2c3ccccc3c(NCc3cccnc3)nn12`, the inhibition was 6.3%.
Next, `Cc1ccc(C)c(N2C(=N)S/C(=C\c3ccc(-c4ccccc4C(=O)O)o3)C2=O)c1`: 18.5%.
The value for `CCc1ccc(C(=O)COC(=O)CNC(=O)c2ccco2)cc1` was -5.4%; that for `COc1ccc([C@H](C)NC[C@H](O)c2ccc(O)c(NC=O)c2)cc1` was 0.1%; that for `Cc1ccc(C(=O)CSc2nc3cc(S(=O)(=O)N4CCOCC4)ccc3o2)cc1` was 25.2%.
The value for `c1ccc2c(-c3nn[nH]n3)cccc2c1` was -8.6%; that for `COc1cc(NC(c2ccccc2)c2ccccc2)cc(OC)c1OC` was 62.4% (active).
As to `Cc1ccc2nc3c(c(N)c2c1)CCN3c1ccccc1`, the inhibition was 0.5%.
For `COc1cc2c(cc1OC)C1(Nc3c-2c(Cc2ccccc2)nn3-c2ccccc2)C(=O)Nc2ccccc21` (stereo unspecified), the inhibition was 9.3%.
Consider `N=C1C(c2ccccc2)=C(O)CN1c1cccc(S(N)(=O)=O)c1`, for which the inhibition was 10.1%.
As for `CC(C)(C)NC(=O)COc1ccc(CNc2ccc3[nH]c(=O)[nH]c3c2)cc1`, the inhibition is 62.2% (active).
`O=C(Nc1ccccc1NC(=O)NC1CCCCC1)NC1CCCCC1`: the inhibition was 6%.
As to `N#Cc1c(N2CCN(c3ccc(F)cc3)CC2)nc(N)c2c(N)nc3c(c12)CC(=O)N3C1CC1`, the inhibition was 56.9% (active).
The value for `CCOC(=O)c1c(C)oc2c1c(C(c1cccnc1)N1CCCCC1)c(O)c1ccccc12` (stereo unspecified) was 28.2%; that for `O=[N+]([O-])c1cc(-c2ncccn2)cs1` was -13.4%; that for `CCNc1nc(CSc2ccccc2)nc2sc(C)c(C)c12` was 30.5%.
The value for `O=C(CSc1ccc(-c2ccccn2)nn1)c1ccc([N+](=O)[O-])cc1` was 3.7%.
Take `CCOc1ccc(NC(=O)N2CCC(c3nc4ccccc4[nH]3)CC2)cc1`: the inhibition was -14.1%.
The value for `COc1cc(OC)c(-c2c3cc(O)c(=O)cc-3oc3cc(O)c(O)cc23)cc1OC` was 73.9% (active).
The value for `CC1=CC(C)(C)Nc2ccc(OC(=O)CN3C(=O)c4ccccc4C3=O)cc21` was 16.6%.
Next, `CCN(CC)S(=O)(=O)c1ccc(/C=C/C(=O)OCC(=O)Nc2ccc(C(N)=O)cc2)cc1`: -5.2%; `CCc1sc(C(=O)Nc2ccsc2C(=O)OC)cc1Br`: -4.6%.
As to `C=CCn1sc(N)c(C(=O)OCC)c1=S`, the inhibition is -8%.
As to `CCOC(=O)N1CCN(CCC(=O)c2ccc(OC)cc2)CC1`, the inhibition was 0.1%.
The value for `CC(C)(C=O)C1=CC(=O)c2ccccc2C1=O` was -17.2%; that for `CC(=O)N1CCc2c(sc(NC(=O)c3ccc([N+](=O)[O-])o3)c2C#N)C1` was 59% (active); that for `CNCc1ccccc1Sc1ccc(O)c(O)c1` was 74.9% (active).
As to `COC(=O)CNC(=O)Cn1cnc2sc(C)c(S(=O)(=O)N3CCC(C)CC3)c2c1=O`, the inhibition is -9%.
The value for `O=C(Nc1ccccc1NS(=O)(=O)c1ccc(F)cc1)C1CCCC1` was -1.7%; that for `O=[N+]([O-])c1ccc(N2CCN(S(=O)(=O)c3ccc4ccccc4c3)CC2)cc1NCC1CCCO1` (stereo unspecified) was 5.7%; that for `O=C(CN1CCCc2ccccc21)NCc1ccccc1Cl` was -13.5%.
On to `CC1CC1C(=O)Nc1cc(S(=O)(=O)N2CCOCC2)ccc1N1CCCC1` (stereo unspecified), for which the inhibition is -3.9%.
With `Cc1sc(NC(=O)CSc2nnnn2C)c(C#N)c1C`, the inhibition was 4.7%.
As to `O=C(/C=C/c1ccc([N+](=O)[O-])cc1)N(c1ccccn1)C1CCCCC1`, the inhibition is -38.1%.
As for `COc1ccc(N2CCC(CNC(=O)Nc3ccc(C)c(C)c3)C2)cc1` (stereo unspecified), the inhibition was 43.1%.
For `Cc1ccc2nsnc2c1N`, the inhibition was 8.5%.
